These results are taken from PubChem BioAssay (NCI).

A short description of assay [1]: NCI Yeast Anticancer Drug Screen. Data for the rad50 strain (AID 155).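 Note: 0% = growth of vehicle-only cultures of the same strain.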 As to conditions: S. cerevisiae rad50 strain growth inhibition, stronger effect = higher value. An outline of the steps:
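A DNA repair-deficient yeast mutant serves as the test organism; compound-induced growth inhibition is calculated against vehicle-treated cells.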

Assay [2] in a line: NCI Yeast Anticancer Drug Screen. Data for the mec2-1 strain (AID 157). As to conditions: S. cerevisiae mec2-1 strain, stronger effect = higher value. An outline of the steps: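 Readout is yeast growth inhibition, normalised to vehicle-treated controls, in the mec2-1 strain exposed to compound.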
The nature of assay [3]: NCI Yeast Anticancer Drug Screen. Data for the sgs1 mgt1 strain (AID 161).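 Note: 0% = growth of cultures given vehicle only.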 As to conditions: S. cerevisiae sgs1 mgt1 strain, stronger effect = higher value. An outline of the steps:
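Growth of a repair-deficient yeast mutant was monitored after compound treatment and expressed as inhibition relative to vehicle-treated cultures.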

Assay [4] is described as follows: NCI Yeast Anticancer Drug Screen. Data for the cln2 rad14 strain (AID 165).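 Note: 0% = growth equal to vehicle treated cultures.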 The conditions noted are these: S. cerevisiae cln2 rad14 strain, stronger effect = higher value. An outline of the steps: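 Relative to vehicle controls, growth inhibition of compound-treated cln2 rad14 yeast was recorded.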
The nature of assay [5]: NCI Yeast Anticancer Drug Screen. Data for the bub3 strain (AID 167). The conditions noted are these: S. cerevisiae bub3 mutant strain, stronger effect = higher value. In a few lines: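 Inhibition values come from growth of compound-treated mutant yeast normalised to vehicle-treated controls.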
Assay [6] can be described thus: NCI Yeast Anticancer Drug Screen. Data for the mlh1 rad18 strain (AID 175). As to conditions: S. cerevisiae mlh1 rad18 strain growth inhibition, stronger effect = higher value. An outline of the steps: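 Test agents were incubated with a yeast strain of defined genotype (DNA damage repair defect). Inhibition of growth was derived by comparison with vehicle-exposed cultures.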

Where [7] appears, read: at 5.0 µM (retest, dose inferred, filed as 0.5).
[8] abbreviates: at 50.0 µM (retest, dose inferred, filed as 5.0).

Molecules are shown by their SMILES. This is part of a sample that, as a whole, favours compounds with a hit. Of some 79,000 tested, about 15% had one in any assay. Unmarked numbers belong to inactive results. Active and inactive are the calls of the source. Cut-off read from the data, not from the text of the source: active = growth inhibition above about 70%; inactive = the rest.

Take `CC(=O)C(CN(CC(C)C)CC(C)C)C(c1ccccc1)c1c(O)c2ccccc2oc1=O` (stereo not given): the growth inhibition in assay [1] (setting [7]) is 0%; in assay [1] (setting [8]), 0%; in assay [1] (at 50.0 µM), 80.1% (active); in assay [2] (setting [7]), -12%; in assay [2] (setting [8]), -12%; in assay [2] (at 50.0 µM), 73.7% (active). Besides, the growth inhibition was -2% in assay [3] (setting [7]); -2% in assay [3] (setting [8]); 85% (active) in assay [3] (at 50.0 µM); -10% in assay [4] (setting [7]); -10% in assay [4] (setting [8]); 83.2% (active) in assay [4] (at 50.0 µM). Further, the growth inhibition was -1% in assay [5] (setting [7]); -1% in assay [5] (setting [8]); 78.8% (active) in assay [5] (at 50.0 µM); 7% in assay [6] (setting [7]); 7% in assay [6] (setting [8]); 81.9% (active) in assay [6] (at 50.0 µM).

Regarding `Cc1ccc(NCc2ccccc2)cc1[As](=O)(O)O`, the growth inhibition in assay [1] (setting [7]) was -1%; in assay [1] (setting [8]), 97% (active); in assay [1] (at 50.0 µM), 47%; in assay [2] (setting [7]), -2%; in assay [2] (setting [8]), 96% (active); in assay [2] (at 50.0 µM), 12.9%. Further, the growth inhibition is -4% in assay [3] (setting [7]); 67% in assay [3] (setting [8]); 8.3% in assay [3] (at 50.0 µM); -5% in assay [4] (setting [7]); 94% (active) in assay [4] (setting [8]); -16.8% in assay [4] (at 50.0 µM). The growth inhibition in assay [5] (setting [7]) was -2%; in assay [5] (setting [8]), 99% (active); in assay [5] (at 50.0 µM), 41.5%; in assay [6] (setting [7]), -1%; in assay [6] (setting [8]), 99% (active); in assay [6] (at 50.0 µM) it was 66.3%.

On to `COc1c(Cl)[c]([Hg][O]C(C)=O)c(NCC(C)=O)c(OC)[c]1[Hg][O]C(C)=O`, for which the growth inhibition in assay [1] (setting [7]) was 80% (active); in assay [1] (setting [8]) it was 94% (active); in assay [1] (at 50.0 µM), 87.3% (active); in assay [2] (setting [7]), 99% (active); in assay [2] (setting [8]), 94% (active); in assay [2] (at 50.0 µM) it was 90.5% (active). Also, the growth inhibition in assay [3] (setting [7]) is 99% (active); in assay [3] (setting [8]), 95% (active); in assay [3] (at 50.0 µM), 90.8% (active); in assay [4] (setting [7]) it was 35%; in assay [4] (setting [8]) it was 95% (active); in assay [4] (at 50.0 µM), 89.4% (active). Besides, the growth inhibition in assay [5] (setting [7]) was 99% (active); in assay [5] (setting [8]) it was 94% (active); in assay [5] (at 50.0 µM) it was 89.4% (active); in assay [6] (setting [7]), 95% (active); in assay [6] (setting [8]), 94% (active); in assay [6] (at 50.0 µM), 86.4% (active).

In the case of `C[CH2][Sn]1([CH2]C)[O]C2C(OC)OC3COC(c4ccccc4)OC3C2[O]1` (stereo not given), the growth inhibition is 77% (active) in assay [1] (setting [7]); 80% (active) in assay [1] (setting [8]); 18.4% in assay [1] (at 50.0 µM); 42% in assay [2] (setting [7]); 70% (active) in assay [2] (setting [8]); 61.2% in assay [2] (at 50.0 µM). Further, the growth inhibition in assay [3] (setting [7]) was 67%; in assay [3] (setting [8]) it was 77% (active); in assay [3] (at 50.0 µM) it was -9.95%; in assay [4] (setting [7]) it was 68%; in assay [4] (setting [8]) it was 40%; in assay [4] (at 50.0 µM), -21.4%. The growth inhibition in assay [5] (setting [7]) was 69%; in assay [5] (setting [8]) it was 40%; in assay [5] (at 50.0 µM), 71.8% (active); in assay [6] (setting [7]) it was 53%; in assay [6] (setting [8]) it was 54%; in assay [6] (at 50.0 µM), -16.1%.

For the compound `CC[C@@]1(O)C(=O)OCc2c1cc1n(c2=O)Cc2cc3c(OC)cccc3nc2-1`, the growth inhibition is 96% (active) in assay [1] (setting [7]); 92% (active) in assay [1] (setting [8]); 83.6% (active) in assay [1] (at 50.0 µM); 96% (active) in assay [2] (setting [7]); 92% (active) in assay [2] (setting [8]); 89.4% (active) in assay [2] (at 50.0 µM). The growth inhibition is 71% (active) in assay [3] (setting [7]); 88% (active) in assay [3] (setting [8]); 82.4% (active) in assay [3] (at 50.0 µM); 55% in assay [4] (setting [7]); 74% (active) in assay [4] (setting [8]); 64% in assay [4] (at 50.0 µM). Besides, the growth inhibition in assay [5] (setting [7]) was 48%; in assay [5] (setting [8]), 78% (active); in assay [5] (at 50.0 µM), 70.8% (active); in assay [6] (setting [7]) it was 86% (active); in assay [6] (setting [8]), 83% (active); in assay [6] (at 50.0 µM) it was 78.8% (active).

For `CC1(C)CC2(c3ccccc3)CC(c3ccccc3)C1C(C(=O)O)C2C(=O)O` (stereo not given), the growth inhibition was 28% in assay [1] (setting [7]); 99% (active) in assay [1] (setting [8]); 99.2% (active) in assay [1] (at 50.0 µM); 27% in assay [2] (setting [7]); 99% (active) in assay [2] (setting [8]); 99.3% (active) in assay [2] (at 50.0 µM). The growth inhibition in assay [3] (setting [7]) was 10%; in assay [3] (setting [8]), 99% (active); in assay [3] (at 50.0 µM), 99.2% (active); in assay [4] (setting [7]), 7%; in assay [4] (setting [8]), 99% (active); in assay [4] (at 50.0 µM), 98.8% (active). For the same compound, the growth inhibition is 35% in assay [5] (setting [7]); 96% (active) in assay [5] (setting [8]); 98.5% (active) in assay [5] (at 50.0 µM); 17% in assay [6] (setting [7]); 99% (active) in assay [6] (setting [8]); 99.2% (active) in assay [6] (at 50.0 µM).

Regarding `O=C(O)C(F)(F)F.[Ag]`, the growth inhibition in assay [1] (setting [7]) was 99% (active); in assay [1] (setting [8]) it was 98% (active); in assay [1] (at 50.0 µM) it was 98.1% (active); in assay [2] (setting [7]), 100% (active); in assay [2] (setting [8]), 99% (active); in assay [2] (at 50.0 µM) it was 99.2% (active). Moreover, the growth inhibition in assay [3] (setting [7]) was 99% (active); in assay [3] (setting [8]) it was 99% (active); in assay [3] (at 50.0 µM), 99.1% (active); in assay [4] (setting [7]), 99% (active); in assay [4] (setting [8]), 99% (active); in assay [4] (at 50.0 µM) it was 98.7% (active). In addition, the growth inhibition in assay [5] (setting [7]) is 99% (active); in assay [5] (setting [8]) it was 98% (active); in assay [5] (at 50.0 µM) it was 98.5% (active); in assay [6] (setting [7]), 99% (active); in assay [6] (setting [8]) it was 99% (active); in assay [6] (at 50.0 µM), 97.6% (active).

Regarding `COC([CH2][Hg])CN1C(=O)c2cc(C)c(C)cc2C1=O` (stereo not given), the growth inhibition in assay [1] (setting [7]) was 99% (active); in assay [1] (setting [8]), 99% (active); in assay [1] (at 50.0 µM) it was 99.3% (active); in assay [2] (setting [7]), 100% (active); in assay [2] (setting [8]), 100% (active); in assay [2] (at 50.0 µM) it was 99.7% (active). In addition, the growth inhibition is 100% (active) in assay [3] (setting [7]); 100% (active) in assay [3] (setting [8]); 99.6% (active) in assay [3] (at 50.0 µM); 99% (active) in assay [4] (setting [7]); 99% (active) in assay [4] (setting [8]); 98.3% (active) in assay [4] (at 50.0 µM). The growth inhibition is 99% (active) in assay [5] (setting [7]); 99% (active) in assay [5] (setting [8]); 98.7% (active) in assay [5] (at 50.0 µM); 99% (active) in assay [6] (setting [7]); 99% (active) in assay [6] (setting [8]); 99.3% (active) in assay [6] (at 50.0 µM).

As to `CC12CCC(=O)C=C1CCC1C2CCC2(C)C(O[Si](C)(C)OC3CCC4C5CCC6=CC(=O)CCC6(C)C5CCC34C)CCC12` (stereo not given), the growth inhibition in assay [1] (setting [7]) was 3%; in assay [1] (setting [8]) it was 44%; in assay [1] (at 50.0 µM) it was 98.8% (active); in assay [2] (setting [7]), -12%; in assay [2] (setting [8]), 16%; in assay [2] (at 50.0 µM), 98.7% (active). In addition, the growth inhibition in assay [3] (setting [7]) is 0%; in assay [3] (setting [8]) it was 37%; in assay [3] (at 50.0 µM), 95.8% (active); in assay [4] (setting [7]) it was 1%; in assay [4] (setting [8]) it was 33%; in assay [4] (at 50.0 µM), 58.4%. The growth inhibition is -1% in assay [5] (setting [7]); 0% in assay [5] (setting [8]); 97.1% (active) in assay [5] (at 50.0 µM); 6% in assay [6] (setting [7]); 53% in assay [6] (setting [8]); 96.8% (active) in assay [6] (at 50.0 µM).

Turning to `O=Cc1ccccc1O.O=Cc1ccccc1O.[O]=[Mo]=[O]`, the growth inhibition is 5% in assay [1] (setting [7]); 29% in assay [1] (setting [8]); 11.8% in assay [1] (at 50.0 µM); -1% in assay [2] (setting [7]); 36% in assay [2] (setting [8]); 3.65% in assay [2] (at 50.0 µM). Moreover, the growth inhibition in assay [3] (setting [7]) is 8%; in assay [3] (setting [8]), 41%; in assay [3] (at 50.0 µM), 8.2%; in assay [4] (setting [7]) it was -7%; in assay [4] (setting [8]) it was 16%; in assay [4] (at 50.0 µM) it was 42%. In addition, the growth inhibition in assay [5] (setting [7]) is -3%; in assay [5] (setting [8]), 34%; in assay [5] (at 50.0 µM), -5.6%; in assay [6] (setting [7]), 2%; in assay [6] (setting [8]), 46%; in assay [6] (at 50.0 µM), 2.45%.
